This note sets out measurements from paper PMC7862700, “An all-to-all approach to the identification of sequence-specific readers for epigenetic DNA modifications on cytosine”.

Common to all, as to experiment: DAPPL (digital affinity profiling via proximity ligation, sequencing); 10 mM Tris-HCl pH 7.5, 50 mM NaCl, 1 mM DTT, 4% glycerol, room temperature, 30 min; GST-TFs on glutathione beads, 16-mer random dsDNA library, 0.1% formaldehyde crosslink after washing; high values mean tight binding
Test [1] concerns the target T1, FEV (Homo sapiens, UniProt Q99581 1-238).
T1 sequence: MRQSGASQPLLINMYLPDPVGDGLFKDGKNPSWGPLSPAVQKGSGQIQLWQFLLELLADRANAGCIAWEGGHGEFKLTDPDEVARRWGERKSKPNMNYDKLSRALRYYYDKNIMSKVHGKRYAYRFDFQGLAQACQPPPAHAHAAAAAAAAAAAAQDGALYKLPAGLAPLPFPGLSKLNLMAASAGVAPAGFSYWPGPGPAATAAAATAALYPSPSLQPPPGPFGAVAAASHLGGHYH
Conditions: protein: recombinant; tags: N-terminal GST; dsDNA, one strand shown. Put shortly: (§1)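 A tag-only sample was pooled with DNA-barcoded human transcription factors that had been expressed in yeast as GST fusions and captured on glutathione beads. The pools were incubated for 30 min at room temperature with 200 nmole of a random double-stranded 16-mer DNA library in Tris/NaCl/DTT/glycerol buffer, then washed, crosslinked with 0.1% formaldehyde, proximity-ligated (BsaI/T4 ligase, 1 h, 37 °C), PCR-amplified and sequenced on an Illumina NextSeq500. Binding signal is each hexamer's read frequency for a factor divided by its frequency for the tag-only sample.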

Test [2] addresses ETV5 (Homo sapiens, UniProt P41161 1-510). Conditions: protein: recombinant; tags: N-terminal GST; dsDNA, one strand shown. The procedure, abridged:
as §1

For test [3], the target named is HSF1 (Homo sapiens, UniProt Q00613 1-529). Particulars: protein: recombinant; tags: N-terminal GST; chain copies: 3; dsDNA, one strand shown. The procedure, abridged:
as §1

Test [4] deals with T2, SPIC (Homo sapiens, UniProt Q8N5J4 1-248).
T2 sequence: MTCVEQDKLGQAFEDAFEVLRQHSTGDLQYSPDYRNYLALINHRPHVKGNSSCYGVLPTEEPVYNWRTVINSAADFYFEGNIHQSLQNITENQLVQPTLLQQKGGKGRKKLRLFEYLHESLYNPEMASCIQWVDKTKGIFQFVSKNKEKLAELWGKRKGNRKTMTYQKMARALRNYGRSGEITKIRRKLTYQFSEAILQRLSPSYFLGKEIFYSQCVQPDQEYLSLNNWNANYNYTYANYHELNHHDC
Conditions: protein: recombinant; tags: N-terminal GST; dsDNA, one strand shown. Put shortly: as §1

For test [5], the target named is ELF4 (Homo sapiens, UniProt Q99607 1-663). Conditions: protein: recombinant; tags: N-terminal GST; dsDNA, one strand shown. The procedure, abridged:
as §1

Test [6] deals with T3, ELK4 (Homo sapiens, UniProt P28324-2 1-405).
T3 sequence: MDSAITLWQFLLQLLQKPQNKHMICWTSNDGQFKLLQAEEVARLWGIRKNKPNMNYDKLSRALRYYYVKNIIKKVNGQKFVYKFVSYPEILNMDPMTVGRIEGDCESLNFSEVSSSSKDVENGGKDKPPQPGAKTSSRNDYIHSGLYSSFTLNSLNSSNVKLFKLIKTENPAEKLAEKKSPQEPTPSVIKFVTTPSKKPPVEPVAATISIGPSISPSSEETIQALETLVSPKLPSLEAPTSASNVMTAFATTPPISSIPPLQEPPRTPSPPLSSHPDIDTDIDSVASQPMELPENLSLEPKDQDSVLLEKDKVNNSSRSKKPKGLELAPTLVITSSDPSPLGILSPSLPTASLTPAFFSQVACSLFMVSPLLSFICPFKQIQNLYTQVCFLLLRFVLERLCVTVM
Particulars: protein: recombinant; tags: N-terminal GST; dsDNA, one strand shown. The procedure, abridged: as §1

Test [7] has as its target T4, ETV2 (Homo sapiens, UniProt O00321 1-342).
T4 sequence: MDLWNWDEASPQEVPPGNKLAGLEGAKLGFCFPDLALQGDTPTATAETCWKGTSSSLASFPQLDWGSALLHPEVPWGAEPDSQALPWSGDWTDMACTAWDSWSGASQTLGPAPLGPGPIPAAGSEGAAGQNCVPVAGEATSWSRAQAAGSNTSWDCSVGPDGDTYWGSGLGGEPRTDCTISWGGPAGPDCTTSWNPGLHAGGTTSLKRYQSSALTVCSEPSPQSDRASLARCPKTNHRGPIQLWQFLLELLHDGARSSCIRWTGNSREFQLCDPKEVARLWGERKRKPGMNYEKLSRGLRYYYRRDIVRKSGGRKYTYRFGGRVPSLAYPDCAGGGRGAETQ
Conditions: protein: recombinant; tags: N-terminal GST; dsDNA, one strand shown. The procedure, abridged: as §1

Test [8] addresses T5, ELF3 (Homo sapiens, UniProt P78545 1-371).
T5 sequence: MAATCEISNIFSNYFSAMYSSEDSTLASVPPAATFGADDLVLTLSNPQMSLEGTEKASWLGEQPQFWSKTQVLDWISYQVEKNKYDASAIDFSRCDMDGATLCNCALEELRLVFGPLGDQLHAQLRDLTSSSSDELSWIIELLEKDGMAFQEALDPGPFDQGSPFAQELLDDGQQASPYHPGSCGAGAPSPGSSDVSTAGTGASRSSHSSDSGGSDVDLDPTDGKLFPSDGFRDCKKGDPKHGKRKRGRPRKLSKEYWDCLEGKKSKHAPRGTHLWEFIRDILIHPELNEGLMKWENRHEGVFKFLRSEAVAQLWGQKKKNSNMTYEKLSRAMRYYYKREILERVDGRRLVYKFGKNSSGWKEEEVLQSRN
Particulars: protein: recombinant; tags: N-terminal GST; dsDNA, one strand shown. Put shortly: as §1

In test [9] the target is CRX (Homo sapiens, UniProt O43186 1-299). Particulars: protein: recombinant; tags: N-terminal GST; dsDNA, one strand shown. Put shortly:
as §1

Test [10] concerns the target ETV1 (Homo sapiens, UniProt P50549 1-477). Conditions: protein: recombinant; tags: N-terminal GST; dsDNA, one strand shown. Put shortly: as §1
Test [11] has as its target T6, ERF (Homo sapiens, UniProt P50548 1-548).
T6 sequence: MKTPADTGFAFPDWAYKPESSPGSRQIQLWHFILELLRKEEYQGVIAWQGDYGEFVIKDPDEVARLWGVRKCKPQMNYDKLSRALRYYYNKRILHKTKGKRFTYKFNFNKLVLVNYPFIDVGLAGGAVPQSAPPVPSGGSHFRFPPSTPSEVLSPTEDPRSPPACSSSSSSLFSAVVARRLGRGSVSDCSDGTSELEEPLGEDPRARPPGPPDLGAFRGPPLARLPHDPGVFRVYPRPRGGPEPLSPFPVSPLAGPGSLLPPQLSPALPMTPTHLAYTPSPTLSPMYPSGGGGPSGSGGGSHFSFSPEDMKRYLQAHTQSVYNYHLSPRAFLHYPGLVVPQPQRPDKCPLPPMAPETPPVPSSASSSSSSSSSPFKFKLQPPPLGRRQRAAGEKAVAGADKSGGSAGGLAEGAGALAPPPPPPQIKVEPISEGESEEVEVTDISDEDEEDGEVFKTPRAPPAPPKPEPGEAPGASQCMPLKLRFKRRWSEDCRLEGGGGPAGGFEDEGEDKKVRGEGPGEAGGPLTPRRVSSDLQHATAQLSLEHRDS
Particulars: protein: recombinant; tags: N-terminal GST; dsDNA, one strand shown. Put shortly: as §1

Test [12] deals with T7, ETV3L (Homo sapiens, UniProt Q6ZN32 1-361).
T7 sequence: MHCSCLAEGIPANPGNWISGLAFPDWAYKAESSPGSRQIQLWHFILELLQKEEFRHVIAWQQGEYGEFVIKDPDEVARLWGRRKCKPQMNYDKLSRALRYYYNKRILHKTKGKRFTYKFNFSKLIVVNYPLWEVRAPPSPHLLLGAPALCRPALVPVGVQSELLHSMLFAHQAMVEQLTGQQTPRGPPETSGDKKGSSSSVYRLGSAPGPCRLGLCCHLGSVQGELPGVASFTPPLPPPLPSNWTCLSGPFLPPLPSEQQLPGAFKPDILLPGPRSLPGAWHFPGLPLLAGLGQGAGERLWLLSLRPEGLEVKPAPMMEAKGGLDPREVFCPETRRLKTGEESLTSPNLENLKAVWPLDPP
Particulars: protein: recombinant; tags: N-terminal GST; dsDNA, one strand shown. Put shortly: as §1

Test [13] deals with T8, ETS2 (Homo sapiens, UniProt P15036 1-469).
T8 sequence: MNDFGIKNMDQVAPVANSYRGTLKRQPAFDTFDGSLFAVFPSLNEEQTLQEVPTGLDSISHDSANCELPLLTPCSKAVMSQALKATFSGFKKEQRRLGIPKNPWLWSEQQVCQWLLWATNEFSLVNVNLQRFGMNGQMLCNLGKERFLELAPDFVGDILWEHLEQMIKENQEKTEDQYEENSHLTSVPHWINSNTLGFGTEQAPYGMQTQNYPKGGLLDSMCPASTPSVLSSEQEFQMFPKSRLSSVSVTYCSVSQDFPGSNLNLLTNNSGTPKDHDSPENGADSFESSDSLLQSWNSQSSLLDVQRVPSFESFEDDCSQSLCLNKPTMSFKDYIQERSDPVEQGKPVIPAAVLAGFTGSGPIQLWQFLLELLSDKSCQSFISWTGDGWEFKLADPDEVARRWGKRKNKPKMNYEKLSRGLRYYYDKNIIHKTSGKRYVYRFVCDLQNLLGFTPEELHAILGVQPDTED
Particulars: protein: recombinant; tags: N-terminal GST; dsDNA, one strand shown. Put shortly: as §1

In test [14] the target is T9, SPDEF (Homo sapiens, UniProt O95238 1-335).
T9 sequence: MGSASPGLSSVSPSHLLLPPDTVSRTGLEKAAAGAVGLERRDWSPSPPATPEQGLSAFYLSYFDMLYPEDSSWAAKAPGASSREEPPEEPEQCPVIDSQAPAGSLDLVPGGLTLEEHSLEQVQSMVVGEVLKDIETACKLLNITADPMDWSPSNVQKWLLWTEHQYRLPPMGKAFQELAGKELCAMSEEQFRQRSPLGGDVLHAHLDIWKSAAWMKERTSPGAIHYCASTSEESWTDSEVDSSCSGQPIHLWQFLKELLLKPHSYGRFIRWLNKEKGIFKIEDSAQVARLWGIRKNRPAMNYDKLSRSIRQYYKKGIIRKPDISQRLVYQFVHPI
Conditions: protein: recombinant; tags: N-terminal GST; dsDNA, one strand shown. Put shortly:
as §1

In test [15] the target is T10, ETV7 (Homo sapiens, UniProt Q9Y603 1-341).
T10 sequence: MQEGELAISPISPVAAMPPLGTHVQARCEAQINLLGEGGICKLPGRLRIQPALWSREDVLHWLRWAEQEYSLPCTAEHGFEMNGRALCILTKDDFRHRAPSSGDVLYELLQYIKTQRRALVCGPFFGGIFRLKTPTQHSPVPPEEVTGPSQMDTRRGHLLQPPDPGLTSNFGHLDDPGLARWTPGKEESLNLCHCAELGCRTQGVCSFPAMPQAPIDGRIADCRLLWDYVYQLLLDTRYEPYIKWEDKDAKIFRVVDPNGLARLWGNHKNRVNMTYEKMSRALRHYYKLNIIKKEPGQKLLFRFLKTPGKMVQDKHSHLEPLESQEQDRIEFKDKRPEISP
Conditions: protein: recombinant; tags: N-terminal GST; dsDNA, one strand shown. The procedure, abridged: as §1

The target of test [16] is T11, ELF5 (Homo sapiens, UniProt Q9UKW6-2 1-255).
T11 sequence: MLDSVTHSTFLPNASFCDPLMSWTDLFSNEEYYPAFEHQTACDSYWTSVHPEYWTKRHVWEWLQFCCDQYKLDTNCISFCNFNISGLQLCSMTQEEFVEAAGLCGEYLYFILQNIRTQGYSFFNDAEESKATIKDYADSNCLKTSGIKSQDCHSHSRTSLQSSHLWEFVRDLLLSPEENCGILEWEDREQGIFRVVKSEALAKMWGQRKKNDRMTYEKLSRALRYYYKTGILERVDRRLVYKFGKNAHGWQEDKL
Conditions: protein: recombinant; tags: N-terminal GST; dsDNA, one strand shown. Put shortly:
as §1

The target of test [17] is T12, ETV3 (Homo sapiens, UniProt P41162-2 1-143).
T12 sequence: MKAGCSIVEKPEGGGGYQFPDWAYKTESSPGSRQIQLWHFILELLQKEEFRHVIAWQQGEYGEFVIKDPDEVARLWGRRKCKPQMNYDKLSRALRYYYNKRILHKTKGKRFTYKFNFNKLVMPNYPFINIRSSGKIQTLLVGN
Conditions: protein: recombinant; tags: N-terminal GST; dsDNA, one strand shown. The procedure, abridged: as §1

Test [18] deals with ETV6 (Homo sapiens, UniProt P41212 1-452). Particulars: protein: recombinant; tags: N-terminal GST; dsDNA, one strand shown. The procedure, abridged: as §1
Chain of ETV6 (P41212 whole entry): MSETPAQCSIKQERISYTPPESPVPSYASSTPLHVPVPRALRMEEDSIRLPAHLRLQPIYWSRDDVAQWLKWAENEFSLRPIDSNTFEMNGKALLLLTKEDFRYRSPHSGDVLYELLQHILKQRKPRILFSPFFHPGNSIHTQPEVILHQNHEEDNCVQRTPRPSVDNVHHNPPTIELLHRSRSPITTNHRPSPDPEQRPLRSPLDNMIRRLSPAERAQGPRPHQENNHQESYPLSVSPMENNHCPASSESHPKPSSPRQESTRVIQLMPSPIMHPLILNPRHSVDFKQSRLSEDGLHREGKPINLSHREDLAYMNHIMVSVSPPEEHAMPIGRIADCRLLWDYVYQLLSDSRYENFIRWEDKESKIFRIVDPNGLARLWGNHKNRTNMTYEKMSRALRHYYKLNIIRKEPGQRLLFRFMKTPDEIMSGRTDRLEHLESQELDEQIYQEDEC

Chain of HSF1 (Q00613 whole entry): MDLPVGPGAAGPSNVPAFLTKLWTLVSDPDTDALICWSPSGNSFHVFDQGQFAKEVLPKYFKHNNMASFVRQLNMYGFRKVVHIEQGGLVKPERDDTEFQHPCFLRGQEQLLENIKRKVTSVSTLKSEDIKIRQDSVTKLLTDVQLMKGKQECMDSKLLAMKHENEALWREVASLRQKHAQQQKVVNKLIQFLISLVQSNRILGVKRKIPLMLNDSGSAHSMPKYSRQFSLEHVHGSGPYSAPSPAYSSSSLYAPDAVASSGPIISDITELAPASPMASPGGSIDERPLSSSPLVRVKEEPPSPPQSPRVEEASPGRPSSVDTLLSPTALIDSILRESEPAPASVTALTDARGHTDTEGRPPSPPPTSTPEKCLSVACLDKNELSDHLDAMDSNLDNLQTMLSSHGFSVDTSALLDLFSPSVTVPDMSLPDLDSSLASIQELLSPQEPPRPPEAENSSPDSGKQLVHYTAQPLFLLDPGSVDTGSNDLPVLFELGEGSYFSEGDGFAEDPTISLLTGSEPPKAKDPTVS
Chain of ELF4 (Q99607 whole entry): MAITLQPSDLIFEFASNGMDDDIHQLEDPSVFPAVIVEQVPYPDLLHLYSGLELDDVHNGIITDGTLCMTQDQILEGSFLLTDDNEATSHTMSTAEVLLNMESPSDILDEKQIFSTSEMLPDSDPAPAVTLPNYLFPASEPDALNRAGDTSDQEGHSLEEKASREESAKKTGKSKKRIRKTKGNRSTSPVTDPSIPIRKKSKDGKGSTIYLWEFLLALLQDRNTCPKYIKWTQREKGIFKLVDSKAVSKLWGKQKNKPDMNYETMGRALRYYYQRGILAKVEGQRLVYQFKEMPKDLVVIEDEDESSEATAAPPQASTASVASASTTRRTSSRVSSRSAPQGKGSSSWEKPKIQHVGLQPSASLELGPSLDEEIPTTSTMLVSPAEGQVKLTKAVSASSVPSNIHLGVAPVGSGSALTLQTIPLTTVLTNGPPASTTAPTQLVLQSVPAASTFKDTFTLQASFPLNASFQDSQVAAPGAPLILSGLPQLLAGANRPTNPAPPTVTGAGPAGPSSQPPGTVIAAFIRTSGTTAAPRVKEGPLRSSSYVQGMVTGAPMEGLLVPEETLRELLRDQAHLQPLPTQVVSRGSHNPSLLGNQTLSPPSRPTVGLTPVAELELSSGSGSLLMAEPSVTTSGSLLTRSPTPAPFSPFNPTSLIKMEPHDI
Chain of ETV5 (P41161 whole entry): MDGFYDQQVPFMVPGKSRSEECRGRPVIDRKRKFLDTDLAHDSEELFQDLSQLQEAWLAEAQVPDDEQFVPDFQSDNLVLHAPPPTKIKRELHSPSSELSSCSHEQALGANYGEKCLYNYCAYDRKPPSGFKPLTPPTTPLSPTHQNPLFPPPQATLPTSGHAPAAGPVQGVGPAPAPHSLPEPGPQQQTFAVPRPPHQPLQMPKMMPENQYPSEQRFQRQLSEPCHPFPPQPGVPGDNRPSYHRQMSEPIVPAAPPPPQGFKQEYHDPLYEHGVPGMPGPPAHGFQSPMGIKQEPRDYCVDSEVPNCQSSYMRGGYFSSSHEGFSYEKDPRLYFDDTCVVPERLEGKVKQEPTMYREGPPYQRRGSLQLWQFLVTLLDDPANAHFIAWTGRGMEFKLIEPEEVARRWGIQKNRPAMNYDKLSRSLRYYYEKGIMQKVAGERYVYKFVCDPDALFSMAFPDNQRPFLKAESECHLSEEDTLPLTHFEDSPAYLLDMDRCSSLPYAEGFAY
Chain of CRX (O43186 whole entry): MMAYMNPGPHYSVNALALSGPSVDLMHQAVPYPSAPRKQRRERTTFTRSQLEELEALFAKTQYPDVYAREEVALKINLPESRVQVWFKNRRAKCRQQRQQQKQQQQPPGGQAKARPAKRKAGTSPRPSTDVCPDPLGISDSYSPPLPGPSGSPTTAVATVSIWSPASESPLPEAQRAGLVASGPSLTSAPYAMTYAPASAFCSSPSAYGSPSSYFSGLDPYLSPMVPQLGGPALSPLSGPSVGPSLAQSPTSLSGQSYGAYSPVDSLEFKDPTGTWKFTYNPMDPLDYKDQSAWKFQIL
Chain of ETV1 (P50549 whole entry): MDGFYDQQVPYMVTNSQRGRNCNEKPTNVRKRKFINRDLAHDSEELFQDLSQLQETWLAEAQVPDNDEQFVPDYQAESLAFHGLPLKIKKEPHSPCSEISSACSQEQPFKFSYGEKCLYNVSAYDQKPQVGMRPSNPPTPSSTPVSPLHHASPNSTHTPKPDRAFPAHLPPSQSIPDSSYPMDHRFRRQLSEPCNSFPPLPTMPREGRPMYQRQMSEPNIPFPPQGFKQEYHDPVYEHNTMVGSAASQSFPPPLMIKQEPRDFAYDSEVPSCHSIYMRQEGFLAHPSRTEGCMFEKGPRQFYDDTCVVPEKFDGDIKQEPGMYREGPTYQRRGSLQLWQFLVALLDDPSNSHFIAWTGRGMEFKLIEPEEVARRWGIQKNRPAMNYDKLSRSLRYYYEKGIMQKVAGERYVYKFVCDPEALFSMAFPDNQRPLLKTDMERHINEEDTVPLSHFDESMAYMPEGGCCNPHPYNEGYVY

TTCCTG: the binding signal in [1] was 2.13 fold enrichment (6-mer frequency, TF over GST control); in [2], 2.57 fold enrichment (6-mer frequency, TF over GST control); in test [3] it was 1.63 fold enrichment (6-mer frequency, TF over GST control); in test [4] it was 2.31 fold enrichment (6-mer frequency, TF over GST control); in [5], 2.05 fold enrichment (6-mer frequency, TF over GST control); in [6], 1.78 fold enrichment (6-mer frequency, TF over GST control). Moreover, the binding signal in test [7] is 2.46 fold enrichment (6-mer frequency, TF over GST control); in test [8] it was 2.23 fold enrichment (6-mer frequency, TF over GST control); in [9], 1.12 fold enrichment (6-mer frequency, TF over GST control); in [10], 2.22 fold enrichment (6-mer frequency, TF over GST control); in test [11], 1.87 fold enrichment (6-mer frequency, TF over GST control); in test [12], 2.35 fold enrichment (6-mer frequency, TF over GST control). The binding signal in test [13] is 2.4 fold enrichment (6-mer frequency, TF over GST control); in test [14], 2.25 fold enrichment (6-mer frequency, TF over GST control); in test [15] it was 2.03 fold enrichment (6-mer frequency, TF over GST control); in test [16], 3.79 fold enrichment (6-mer frequency, TF over GST control); in test [17] it was 2.66 fold enrichment (6-mer frequency, TF over GST control); in test [18], 2.57 fold enrichment (6-mer frequency, TF over GST control).
